According to PubChem BioAssay (EPA / NIEHS):
Several values for one entry are separate records, joined by “and”; a condition that tells them apart may be missing. Equal entries are not always repeated. Records with an inconclusive call do not appear. More than one record can exist for a structure, and the calls need not agree. Activity calls are given as the source filed them. How the source made its calls, unless noted: active means hit-call score of the fitted dose curve at least 0.9, where 1 is the maximum; inactive means score below 0.9.

Tests used:
[1] = read-out: Interleukin 6 (IL6), IL6 (gene 3569); assay: BSK_BT_xIL6: BioMAP Diversity Plus: BT Assay for Interleukin 6 (IL6) Biomarker Activity (AID 2284228); conditions: primary human B cells with PBMC
How it was run: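 B cells and peripheral blood mononuclear cells (human primary co-culture) were dosed with chemical, and after 24 h IL-6 released into the medium was measured by Luminex xMAP. Responses were analysed as gain of signal over DMSO control.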

[2] = read-out: Interleukin 17A (IL17A), IL17A (gene 3605); assay: BSK_BT_xIL17A: BioMAP Diversity Plus: BT Assay for Interleukin 17A (IL17A) Biomarker Activity (AID 2284229); conditions: primary human B cells with PBMC
How it was run: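 Secreted IL-17A was the measured endpoint, read by Luminex xMAP multiplex in supernatants of a human B cell/PBMC co-culture harvested 24 h after chemical dosing. Signal increase relative to DMSO defined activity.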

[3] = read-out: Tumor necrosis factor (Homo sapiens) (UniProt P01375); assay: BSK_BT_xTNFa: BioMAP Diversity Plus: BT Assay for Tumor necrosis factor alpha (TNF-alpha) Biomarker Activity (AID 2284230); conditions: primary human B cells with PBMC
How it was run: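 Read-out: Luminex xMAP quantitation of secreted TNF-alpha from a B cell/PBMC co-culture 24 h after compound addition. Signal analysed relative to DMSO vehicle, positive fitting direction.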

[4] = read-out: Vascular cell adhesion molecule 1 (VCAM1), VCAM1 (gene 7412); assay: BSK_MyoF_VCAM1: BioMAP Diversity Plus: MyoF Assay for Vascular cell adhesion molecule 1 (VCAM1) Biomarker Activity (AID 2284231); conditions: primary human lung fibroblasts
How it was run: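 ELISA read-out of VCAM-1 on human lung fibroblasts 24 h after chemical treatment, with positive-direction curve fitting relative to DMSO controls. Parallel cultures were stained with sulforhodamine B for total protein to flag overt cytotoxicity.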

[5] = read-out: Collagen I, COL1A1 (gene 1277); assay: BSK_MyoF_CollagenI: BioMAP Diversity Plus: MyoF Assay for Collagen I Biomarker Activity (AID 2284238); conditions: primary human lung fibroblasts
How it was run: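 Lung fibroblasts (human primary) dosed, 24 h; Collagen I by ELISA; positive-direction fit vs DMSO control. Parallel SRB total-protein staining (0.1% SRB, 10% TCA fixation, 560 nm) flags overt cytotoxicity.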

[6] = read-out: Collagen III, COL3A1 (gene 1281); assay: BSK_MyoF_CollagenIII: BioMAP Diversity Plus: MyoF Assay for Collagen III Biomarker Activity (AID 2284239); conditions: primary human lung fibroblasts
How it was run: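 ELISA read-out of collagen III from human lung fibroblasts after 24 h of chemical treatment. The DMSO control served as negative control and baseline, with values fitted in the positive direction.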

[7] = UKN2_HCS_IMR90_cell_viability: Viability Assessment in the University of Konstanz (UKN) Leist Lab Neural Crest Cell Migration Assay in human induced IMR90 Pluripotent Stem Cells (UKN2) (AID 2284233);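 further: viability of neural crest cells differentiated from IMR90 iPSC measured by calcein-AM fluorescence imaging; cells exposed to compound for 24 h after a 24 h migration phase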
How it was run: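 Neural crest cells derived from IMR90 iPSC migrate into a stopper-free zone for 24 h in EGF/FGF medium, then are exposed to compound for 24 h. Viability assessed by calcein-AM and Hoechst staining with high-content imaging, fitted bidirectionally versus DMSO.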

[8] = CCTE_Mundy_HCI_Cortical_NOG_NeuronCount: CCTE's Neurite Outgrowth Assay in rat cortical cells for Neuron Count, Mundy Lab (AID 2284236; active means hit-call score of the fitted dose curve at least 0.9, where 1 is the maximum;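 further: neurons counted by imaging betaIII-tubulin and Hoechst stained cortical cells; cells exposed to compound for about 48 hours before fixation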)
How it was run: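 Read-out: neuron number by high-content imaging of betaIII-tubulin (Alexa Fluor-488) and Hoechst-labelled rat primary cortical cells.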

[9] = CCTE_Mundy_HCI_Cortical_NOG_BPCount: CCTE's Neurite Outgrowth Assay in rat cortical cells for Branch Point Count, Mundy Lab (AID 2284237);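 further: branch points counted about two days after chemical exposure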
How it was run: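 Measured 50.33 h after dosing, this morphology endpoint uses rat primary cortical cultures labelled for betaIII-tubulin. Branch points are quantified by high-content imaging, with DMSO as negative control and baseline.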

Measured: AC50

Tumor necrosis factor (Homo sapiens), sequence (P01375 whole entry, looked up): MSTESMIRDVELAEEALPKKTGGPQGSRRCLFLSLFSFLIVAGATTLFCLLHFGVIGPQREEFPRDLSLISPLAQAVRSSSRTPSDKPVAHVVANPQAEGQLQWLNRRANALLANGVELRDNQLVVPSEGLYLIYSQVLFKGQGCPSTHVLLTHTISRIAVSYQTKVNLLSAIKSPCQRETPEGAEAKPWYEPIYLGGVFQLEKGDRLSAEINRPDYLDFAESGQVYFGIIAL

CCCCCCCCCCCCN(C)C
inactive: [1] | [2] | [3] | [4] | [5] | [6]

CC(C)=CC1C(C(=O)OCc2cccc(Oc3ccccc3)c2)C1(C)C (stereo not given)
inactive: [2] | [4] | [5] | [6]
active: [1] 11.2 µM | [3] 20 µM

OC(Cc1ccccc1Cl)(Cn1[nH]cnc1=S)C1(Cl)CC1 (stereo not given)
inactive: [1] | [2] | [3] | [8]
active: [4] 30.1 µM | [7] 63.1 µM | [9] 50 µM | [5] 31.4 µM | [6] 30.5 µM

Cc1cc(C(C)(C)c2ccc(O)c(C)c2)ccc1O
inactive: [1] | [2] | [3]
active: [4] 16.4 µM | [5] 15.4 µM | [6] 15.1 µM

Cc1cc(Cl)ccc1N
inactive: [1] | [2] | [3] | [4] | [5] | [6]

Cc1ccccc1OP(=O)(Oc1ccccc1)Oc1ccccc1
inactive: [1] | [2] | [3]
active: [4] 33 µM | [5] 36.9 µM | [6] 28.2 µM

C[C@]12CC[C@@H](O)C[C@@H]1CC[C@@H]1[C@@H]2CC[C@]2(C)C(=O)CC[C@@H]12
inactive: [1] | [2] | [3] | [4] | [5] | [6]

Cc1ccc(OP(=O)(Oc2ccc(C)cc2C)Oc2ccc(C)cc2C)c(C)c1
active: [1] 11.7 µM | [2] 20 µM | [3] 20 µM | [6] 20 µM
inactive: [4] | [5]

CCOC(=O)CC(=O)CCl
active: [1] 11.8 µM | [2] 10.5 µM | [3] 23.4 µM
inactive: [4] | [5] | [6]

O=[N+]([O-])c1cccc2ccccc12
inactive: [1] | [2] | [3] | [4] | [5] | [6]

CC(C)N(C(=O)CCl)c1ccccc1
active: [1] 12.3 µM | [2] 5.91 µM | [3] 12 µM | [4] 2.36 µM | [5] 3.62 µM | [6] 1.12 µM

O=S(=O)(c1ccc(Cl)cc1)c1cc(Cl)c(Cl)cc1Cl
inactive: [1] | [2] | [3] | [4] | [5] | [6]

O=S(=O)(C(Cl)(Cl)Cl)C(Cl)(Cl)Cl
active: [1] 3.85 µM | [2] 3.08 µM | [3] 4.36 µM | [4] 3.12 µM | [5] 3.07 µM | [6] 4.1 µM

[Cl][Sn]([c]1ccccc1)([c]1ccccc1)[c]1ccccc1
active: [1] 0.456 µM | [2] 0.204 µM | [3] 0.495 µM | [4] 0.0907 µM | [5] 0.0894 µM | [6] 0.402 µM

CCOC(=O)CCN(SN(C)C(=O)Oc1cccc2c1OC(C)(C)C2)C(C)C
active: [1] 33.4 µM | [2] 26.5 µM | [3] 36.7 µM | [4] 33.1 µM
inactive: [5] | [6]

Cc1cccc(OP(=O)(Oc2cccc(C)c2)Oc2cccc(C)c2)c1
inactive: [1] | [2] | [3] | [4] | [5] | [6]

c1ccc(-c2cccc(-c3ccccc3)c2)cc1
inactive: [1] | [2] | [3]
active: [4] 29.1 µM | [5] 26.4 µM | [6] 32.9 µM

Nc1ccc(N)cc1
inactive: [1] | [2] | [3] | [4] | [5] | [6]

c1ccc2sc(SNC3CCCCC3)nc2c1
inactive: [1] | [4] | [5] | [6]
active: [2] 20 µM | [3] 37.6 µM

Nc1c(Oc2ccccc2)cc(O)c2c1C(=O)c1ccccc1C2=O
inactive: [1] | [2] | [3] | [4] | [5] | [6]

C=CC(Cl)CCl (stereo not given)
active: [4] 4.05 µM | [5] 0.0855 µM
inactive: [1] | [2] | [3] | [6]

CC1(C)[C@H](C(=O)O[C@H](C#N)c2cccc(Oc3ccccc3)c2)[C@@H]1/C=C(\Cl)C(F)(F)F
active: [1] 17.1 µM and 8.49 µM | [2] 17.1 µM | [9] 20.2 µM
inactive: [2] | [3] | [4] | [8] | [5] | [6]

Cc1ccccc1OP(=O)(Oc1ccccc1C)Oc1ccccc1C
active: [1] 20 µM | [2] 24.7 µM | [3] 31 µM | [4] 11.4 µM | [7] 8.46 µM | [8] 24.1 µM | [9] 18 µM | [5] 9.92 µM | [6] 10 µM

Oc1c(Br)cc(Br)cc1Br
inactive: [1] | [2] | [3] | [6]
active: [4] 15.4 µM | [5] 29.9 µM

OC(Cc1ccccc1Cl)(Cn1cncn1)C1(Cl)CC1 (stereo not given)
inactive: [1] | [2] | [3] | [4] | [5] | [6]

CCOP(=S)(OCC)SCS(=O)(=O)C(C)(C)C
inactive: [1] | [2] | [3] | [4] | [5] | [6]
